Source: PubChem
Rows were chosen to be rich in hits. Some 3.4% of all compounds tested hit in one or more screens of this group.
Sm TGR inh – inhibitors of Schistosoma mansoni thioredoxin glutathione reductase | purified TGR, DTNB reduction, TNB absorbance 405 nm | Q962Y6 | hit rate 3% among 360,000 | Potency, µM (highest dose often 114 µM), for the others: top-dose activity change, negative = inhibition, usual class: inhibitors | AID 485364; also: nearly all actives have a fitted effect of over 60% in size
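TGR 20 nM + NADPH 100 uM (dispensed conc.), cpd preinc 15 min RT; start with NADPH (500 uM addition) then DTNB (15 mM addition). Kinetic TNB absorbance, 405 nm filter. Four-parameter Hill fit across titration.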
RE007 growth inh – less growth of the S. pombe RE007 Vpr strain. S. pombe RE007 Vpr strain, BacTiter-Glo ATP luminescence, 24 h. Potency, µM (series often up to 92.2 µM), without a hit: top-dose activity change, negative = less growth, hits mostly inhibitors. hit rate 0.21% among 360,000. AID 651644; active = well fitted falling curve with a large enough effect; inconclusive = small, poorly fitted or top-dose-only effect; inactive = no such curve, though single readings can be large or run the other way; also: nearly all actives have a fitted effect of over 50% in size
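Fission yeast strain RE007, carrying one chromosomally integrated HIV-1 vpr copy, was seeded at OD 0.01 in PMG+AL medium with 23 nL pinned compound. After 24 h at 30 °C and 99% humidity, viability was read by BacTiter-Glo luminescence.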
AmpC detergent – inhibitors of E. coli AmpC beta-lactamase with detergent; P00811; Potency, µM (highest dose often 114 µM), inactives show at the top dose activity change, negative = inhibition, most hits filed as inhibitors; AmpC hydrolysis of nitrocefin, absorbance 480 nm, 0.01% Triton; hit rate 0.041% among 370,000;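 also: 0% = no-compound wells and -100% = no-enzyme wells; nearly all actives have a fitted effect of over 25% in size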
Target sequence (P00811 whole entry, looked up): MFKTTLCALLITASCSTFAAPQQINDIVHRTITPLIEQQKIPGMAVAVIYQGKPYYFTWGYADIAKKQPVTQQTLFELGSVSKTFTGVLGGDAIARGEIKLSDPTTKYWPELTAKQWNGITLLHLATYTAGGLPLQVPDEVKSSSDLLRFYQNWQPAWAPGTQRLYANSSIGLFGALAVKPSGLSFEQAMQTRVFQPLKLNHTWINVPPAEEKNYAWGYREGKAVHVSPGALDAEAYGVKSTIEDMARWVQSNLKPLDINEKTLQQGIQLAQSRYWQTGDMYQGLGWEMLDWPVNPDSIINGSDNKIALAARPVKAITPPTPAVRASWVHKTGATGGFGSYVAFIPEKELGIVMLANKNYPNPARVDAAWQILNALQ
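AmpC (5.3 nM in the dispensed reagent) in 20 mM phosphate pH 7.0 with 0.01% (detergent screen) or 0.0001% Triton X-100 was preincubated with compounds for 15 min at room temperature. Nitrocefin was then added from an 800 uM solution, and hydrolysis was followed at 480 nm.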
AmpC inh no detg – blocks E. coli AmpC beta-lactamase in detergent-free assay; AmpC nitrocefin hydrolysis, absorbance 480 nm, 0.0001% Triton; P00811; Potency, µM (series often up to 57.1 µM), without a hit: top-dose activity change, negative = inhibition, most hits filed as inhibitors; AID 485341; hit rate 0.52% among 330,000;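 also: plate controls were no compound for no effect and no enzyme for full effect; nearly all actives have a fitted effect of over 20% in size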
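20 mM phosphate pH 7.0 + 0.01% (detergent screen) or 0.0001% Triton X-100; 5.3 nM AmpC reagent; cpd preinc 15 min RT; nitrocefin (800 uM stock) to start; A480 q20 s × 4 min; Activity was normalised to no-enzyme and no-compound control wells.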
Giardia FBPA inh – Giardia lamblia aldolase inhibition; Potency, µM (series often up to 59.6 µM), inactives show at the top dose activity, negative = inhibition, actives largely listed as inhibitors; hit rate 0.71% among 290,000; purified Giardia FBPA; A8B2U2; also: nearly all actives have a fitted effect of over 55% in size
Target sequence (A8B2U2 whole entry, looked up): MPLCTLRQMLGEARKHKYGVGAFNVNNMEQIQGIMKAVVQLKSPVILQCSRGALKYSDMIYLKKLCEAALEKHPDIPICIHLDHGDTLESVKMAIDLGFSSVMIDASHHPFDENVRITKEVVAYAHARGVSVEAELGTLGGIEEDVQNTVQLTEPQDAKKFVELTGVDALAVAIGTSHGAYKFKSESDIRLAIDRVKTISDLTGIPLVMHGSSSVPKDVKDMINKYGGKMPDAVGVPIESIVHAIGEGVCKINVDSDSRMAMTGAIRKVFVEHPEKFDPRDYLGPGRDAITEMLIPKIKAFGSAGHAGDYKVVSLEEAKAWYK
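Giardia FBPA (40 nM reagent) was preincubated 10 min at RT with compound (up to 57.5 uM final), then substrate plus GAPDH/TPI/NAD/arsenate coupling system with diaphorase/resazurin was added; resorufin fluorescence (525/598 nm) was read after 20 min.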
The depositor's hits bear a star; ? = inconclusive; · = no result given; [ ] = dose if it differs, or a comment. Unless noted, calls follow the shape of the dose curve; as a rule, active = well fitted curve in the direction sought with a large enough effect; inconclusive = small, poorly fitted or top-dose-only effect, or another doubt; inactive = no such curve, though single readings can be large; an effect the other way counts as inactive or inconclusive. Unless noted, % is scaled to controls: 0 for no effect and ±100 for the full control effect; potency is read from the fitted curve at half-maximal effect.

SMILES	Sm TGR inh	RE007 growth inh	AmpC detergent	AmpC inh no detg	Giardia FBPA inh
Cc1cc(Br)ccc1SCC(=O)OCC(=O)NCc1ccco1	25µM*	2%	2%	-11%	-12%
O=C(c1ccccc1F)N1CCCC(c2ccccc2)C1 (stereo not given)	-8%	17%	?	-12%	5%
COCCCNC(=O)C[C@H]1C[C@H](C(=O)N(C(C)C)C(C)C)[C@@]2(C)c3[nH]c4ccc(Cl)cc4c3CCN2C1=O	·	-10%	·	133%	·
COc1ccc(S(=O)(=O)Nc2cc(Sc3ncn[nH]3)c(O)c3ccccc23)cc1	0.5µM*	32µM*	-5%	-28%	0.56µM*
CCN(CC)C(=O)CSc1nnc(-c2ccco2)n1N	14%	11%	-5%	-16%	3%
N#Cc1cccc(-c2ccc3ncnc(NC4CCNCC4)c3c2)c1	·	·	·	·	0%
CC1(C)Cc2c(C#N)c(OCC(=O)c3ccccc3)nc(-c3ccoc3)c2CO1	-2%	-10%	-15%	-5%	1%
CN(c1ccccc1)S(=O)(=O)c1cccc(C(=O)N2CCCCCC2)c1	-1%	3%	-15%	116%	·
COc1ccc(NC(=O)C2CCC(C(C)(C)C)CC2)cc1S(=O)(=O)N1CCOCC1 (stereo not given)	40µM*	10%	4%	193%	·
Cc1ccc(C(=O)n2ncn(C)c2=S)cc1	18µM*	11%	2%	-22%	-28%
O=C1/C(=C/c2ccccn2)SC(=S)N1NS(=O)(=O)c1ccccc1	45µM*	8%	-15%	-26%	11%
CC(C)N(CC(=O)Nc1ccc(Cl)cc1C(F)(F)F)C(=O)CCl	18µM*	0%	-14%	-16%	-1%
O=C(C1=C[C@H](c2ccc(C(F)(F)F)cc2)C[C@H](OCCCCO)O1)N1CCN(Cc2ccccc2)CC1	35µM*	4%	-6%	188%	-1%
COc1cc(/C=N/NC(=O)C23CC4CC(CC(C4)C2)C3)cc(Br)c1O	-18%	3%	2%	28µM*	-2%[12.9 µM]
Cc1ccc(C(=O)CCS(=O)(=O)c2ccc(F)cc2)cc1	0.32µM*	-24%	5%	-26%	7%
CCCCn1c(SCC(=O)NCc2ccco2)nnc1-c1ccco1	45µM*	17%	1%	-1%	-1%
CCCCC(=O)Nc1cc([N+](=O)[O-])ccc1F	8%	3%	6%	-12%	2%
Cc1ccc(C23CC4CC(CC(NC(=O)N5CCN(C)CC5)(C4)C2)C3)cc1	-2%	13µM*	-11%	188%	4%
CC1Cc2ccccc2N1S(=O)(=O)c1cnc(Cl)c(Cl)c1 (stereo not given)	0%	-6%	2%	-22%	3%
COc1ccc(C[C@@H]2CN3C(=NC[C@@H]3C)N2CCNC(=O)c2ccc(C)c(Br)c2)cc1	-15%	-3%	6%	11%	1%
COc1ccccc1C=C1C(=O)NC(=S)NC1=O	·	2%	·	·	·
Cc1ccc2nc(CN3CCN(C(=O)Nc4ccc(C)c(F)c4)CC3)oc2c1	1%	·	12%	·	·
Cc1c(C(=O)N2CCCC2)c(S(=O)(=O)NCCc2ccccc2)c(C)n1C	-2%	3%	4%	2%	3%
C=CCNC(=O)CN1CCC(NC(=O)c2ccco2)CC1	·	1%	-10%	-6%	-2%
Cc1ccc(NC(=O)CCS(=O)(=O)c2cccc3nonc23)c(Br)c1	32µM*	-7%	-4%	-29%	-1%
SMILES	Sm TGR inh	RE007 growth inh	AmpC detergent	AmpC inh no detg	Giardia FBPA inh
Cc1oc(=O)c(NC(=O)c2ccccc2)cc1C(=O)c1ccccc1	22µM*	20µM*	-12%	-42%	-9%
CC1OC(n2cc(F)c(=O)[nH]c2=O)C(O)C1O (stereo not given)	·	·	·	·	2%
COc1ccc2c(C)nc(Nc3nc(C)c(C)c(=O)[nH]3)nc2c1	12%	1%	-12%	-14%	-6%
COc1ccc(-c2n[nH]c(=S)n2-c2ccc(C)cc2C)cc1	-11%	7%	?	-35%	19%
COCCN(Cc1cc2cc3c(cc2nc1Cl)OCO3)C(=O)Nc1ccccc1OC	2%	-5%	-7%	-9%	11%
CCOC(=O)c1ccc(NC(=S)Nc2ccc(Cl)cn2)cc1	-11%	2%	6%	-21%	-7%
CCOc1ccccc1NC(=O)CSc1ccc(-c2ccco2)nn1	18µM*	-7%	0%	32µM*	·
CC(=O)c1ccc(OC(=O)COc2ccccc2Cl)cc1	40µM*	4%	-7%	-14%	16%
CC(=O)C1=C(C)OC(N)=C(C#N)C1c1cccc([N+](=O)[O-])c1 (stereo not given)	14µM*	1%	-10%	-36%	?
Cc1ccc(/C=C/C(=O)NCc2cccs2)o1	2.8µM*	-11%	-3%	-24%	-4%
COC(=O)C(C)NC(=O)C1CCCN1S(=O)(=O)c1cc(C)c(Cl)cc1C (stereo not given)	0%	1%	-10%	19%	1%
O=C1ON=C(c2ccccc2)/C1=C/c1ccco1	20µM*	0%	-4%	-43%	-27%
COc1cc2c3c(c1)/C(=C1/SC(NC(C)=O)=NC1=O)C(=O)N3C(C)(C)C=C2C	40µM*	?	0%	-31%	-11%
COc1cccc(NC(=O)C2CCCN(S(=O)(=O)c3ccc4[nH]c(=O)ccc4c3)C2)c1 (stereo not given)	9%	·	-4%	·	·
COc1ccc(NC(=S)NC(=O)/C=C/c2ccccc2)cc1	-22%	-4%	?	-39%	-1%
O=C1C2C3C=CC(CO)(O3)C2C(=O)N1c1ccc(-c2ccccc2)cc1 (stereo not given)	0.5µM*	·	-17%	-4%	-11%
COc1ccccc1N1C(=O)c2ccc(C(=O)Nc3ccc(C(=O)O)cc3)cc2C1=O	89µM*	2%	-5%	-17%	-6%
CN(C)c1oc(-c2ccccc2[N+](=O)[O-])nc1C#N	35µM*	-13%	9%	-8%	?
Cc1nnsc1C(=O)Oc1ccc(Cl)cc1	-30%	·	6%	·	·
Cc1ccccc1C1C=C(c2ccc(Cl)cc2)Nc2nnnn21 (stereo not given)	1%	·	4%	·	·
O=[N+]([O-])c1ccccc1S(=O)(=O)NCCSCc1ccco1	25µM*	21%	-7%	-34%	·
CCOc1ccccc1Nc1nnc(SCC(=O)Nc2ccc3[nH]c(=O)[nH]c3c2)s1	2%	-23%	-3%	18µM*	-18%
CCOC(=O)C1CCCN(C(=O)c2cccc(S(=O)(=O)N(C)c3ccc(C)cc3)c2)C1 (stereo not given)	0%	-14%	?	137%	·
COC(=O)c1cc(NC(=O)c2ccc3c(c2)N(Cc2cccc(Cl)c2)C(=O)c2ccccc2S3=O)cc(C(=O)OC)c1 (stereo not given)	-2%	·	-5%	·	·
COc1ccc(/C=N/Nc2nncn2N)cc1Br	-15%	?	-10%	0%	?
O/N=C/c1cc(Br)ccc1OCc1ccccc1F	·	40µM*	·	·	·
